Measurements as given in PubChem BioAssay (NCATS).
Inconclusive results are not listed. Where a call stands in place of a potency, no number is given. Calls of active or inactive are those of the source. Unless noted, the call rests on the fitted dose curve; in most records, active means well fitted curve in the direction sought with a large enough effect; inconclusive means small, poorly fitted or top-dose-only effect, or another doubt; inactive means no such curve, though single readings can be large; an effect the other way counts as inactive or inconclusive.

Assays:
[1] = S16 Schwann cell viability assay (CellTiter-Glo assay) (AID 624031); settings: S16 rat Schwann cells viability, 24 h; series mostly up to 57.5 µM;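 further: native untransfected S16 rat Schwann cells; cellular ATP luminescence as a viability measure; nearly all actives have a fitted effect of over 70% in size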
Outline: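 Cells were seeded at 500-750 per well in phenol red-free DMEM with 10% FBS and left overnight. Compounds or DMSO were pinned in, incubation ran 24 h at 37 °C/5% CO2, then CellTiter-Glo reagent was added and luminescence measured.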

[2] = S16 Schwann cell PMP22 intronic element beta-lactamase assay (AID 624044; calls by dose curve; further: nearly all actives have a fitted effect of over 15% in size); settings: S16 rat Schwann cells, PMP22 element beta-lactamase FRET, 24 h; ratio activity, negative = inhibition: at 38.3 µM (top of the series)
Outline: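 Rat S16 Schwann cells with beta-Lac driven by a PMP22 intronic element, compound-treated 24 h at 37 °C. LiveBLAzer FRET B/G read: 460 nm normalized to potassium clavulanate vs DMSO; 535 nm FRET as viability; concentration-effect curves classified.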

[3] = test system: AA1029; experiment: qHTS profiling for inhibitors of Plasmodium falciparum proliferation (AID 504749); further: nearly all actives have a fitted effect of over 60% in size; further: potency means the concentration at half of the fitted maximal effect; settings: P. falciparum in erythrocytes, SYBR Green DNA, 72 h; series mostly up to 28.7 µM
Outline: (§1)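 P. falciparum-infected erythrocytes (0.3% parasitemia, 2.5% hematocrit) incubated with compound 72 h at 37 C, 5% CO2. Parasite DNA detected by SYBR Green after lysis, overnight at room temperature; normalised to 0.29 uM artemisinin and DMSO.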

[4] = test system: C2A; experiment: as above; settings: P. falciparum in erythrocytes, SYBR Green DNA, 72 h; series mostly up to 28.7 µM
Outline: as §1

[5] = test system: CP211; experiment: as above; settings: P. falciparum in erythrocytes, SYBR Green DNA, 72 h; series mostly up to 28.7 µM
Outline: as §1

[6] = test system: CP217; experiment: as above; settings: P. falciparum in erythrocytes, SYBR Green DNA, 72 h; series mostly up to 28.7 µM
Outline: as §1

[7] = test system: CP250; experiment: as above; settings: P. falciparum in erythrocytes, SYBR Green DNA, 72 h; series mostly up to 28.7 µM
Outline: as §1

[8] = test system: CP252; experiment: as above; settings: P. falciparum in erythrocytes, SYBR Green DNA, 72 h; series mostly up to 28.7 µM
Outline: as §1

[9] = test system: CP256; experiment: as above; settings: P. falciparum in erythrocytes, SYBR Green DNA, 72 h; series mostly up to 28.7 µM
Outline: as §1

[10] = test system: CP260; experiment: as above; settings: P. falciparum in erythrocytes, SYBR Green DNA, 72 h; series mostly up to 28.7 µM
Outline: as §1

[11] = test system: CP335; experiment: as above; settings: P. falciparum in erythrocytes, SYBR Green DNA, 72 h; series mostly up to 28.7 µM
Outline: as §1

[12] = test system: DFO2036; experiment: as above; settings: P. falciparum in erythrocytes, SYBR Green DNA, 72 h; series mostly up to 28.7 µM
Outline: as §1

[13] = test system: DIV14; experiment: as above; settings: P. falciparum in erythrocytes, SYBR Green DNA, 72 h; series mostly up to 28.7 µM
Outline: as §1

[14] = test system: DIV17; experiment: as above; settings: P. falciparum in erythrocytes, SYBR Green DNA, 72 h; series mostly up to 28.7 µM
Outline: as §1

[15] = test system: ICS; experiment: as above; settings: P. falciparum in erythrocytes, SYBR Green DNA, 72 h; series mostly up to 28.7 µM
Outline: as §1

[16] = test system: N140; experiment: as above; settings: P. falciparum in erythrocytes, SYBR Green DNA, 72 h; series mostly up to 28.7 µM
Outline: as §1

[17] = test system: P93_24; experiment: as above; settings: P. falciparum in erythrocytes, SYBR Green DNA, 72 h; series mostly up to 28.7 µM
Outline: as §1

[18] = test system: PC26; experiment: as above; settings: P. falciparum in erythrocytes, SYBR Green DNA, 72 h; series mostly up to 28.7 µM
Outline: as §1

[19] = test system: SC27B; experiment: as above; settings: P. falciparum in erythrocytes, SYBR Green DNA, 72 h; series mostly up to 28.7 µM
Outline: as §1

[20] = test system: TAB165; experiment: as above; settings: P. falciparum in erythrocytes, SYBR Green DNA, 72 h; series mostly up to 28.7 µM
Outline: as §1

| SMILES | Potency [1] | Potency [2] | Potency [3] | Potency [4] | Potency [5] | Potency [6] | Potency [7] | Potency [8] | Potency [9] | Potency [10] | Potency [11] | Potency [12] | Potency [13] | Potency [14] | Potency [15] | Potency [16] | Potency [17] | Potency [18] | Potency [19] | Potency [20] |
| --- | --- | --- | --- | --- | --- | --- | --- | --- | --- | --- | --- | --- | --- | --- | --- | --- | --- | --- | --- | --- |
| CN1[C@H]2CC(OC(=O)[C@H](CO)c3ccccc3)C[C@H]1[C@H]1O[C@H]12 (some centres undefined) | inactive | inactive | inactive | inactive | inactive | inactive | inactive | inactive | inactive | inactive | inactive | inactive | inactive | inactive | inactive | inactive | inactive | inactive | inactive | inactive |
| CO[C@H]1/C=C/O[C@@]2(C)Oc3c(C)c(O)c4c(O)c(c5c(c4c3C2=O)NC2(CCN(CC(C)C)CC2)N=5)=NC(=O)/C(C)=C\C=C\[C@H](C)[C@H](O)[C@@H](C)[C@@H](O)[C@@H](C)[C@H](OC(C)=O)[C@@H]1C | inactive | inactive | 11.2 µM (active) | 8.91 µM (active) | inactive | 8.91 µM (active) | 7.08 µM (active) | 8.91 µM (active) | 8.91 µM (active) | 8.91 µM (active) | 13.5 µM (active) |  | 8.49 µM (active) | 10.7 µM (active) | 8.91 µM (active) | 8.91 µM (active) | 6.31 µM (active) | 10.7 µM (active) | 8.91 µM (active) | 7.94 µM (active) |
